Test results from PubChem BioAssay (NCI).
About 83,000 compounds went through this panel and 20% of them were active in at least one assay; those are over-represented in the sample as a whole.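 Cell lines were cultured in 96-well plates, exposed to a single compound concentration, and assessed for percent growth 48 hours later.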 Calls of active or inactive are those of the source. How the source made its calls: active means growth percent below 10; inactive means the rest.

Experiments:
Experiment in all cases: NCI-60 one-dose screen, 48 h (100 = growth as untreated, 0 = no growth, -100 = all killed)
Settings in all cases: 10 µM unless noted
NCI-H23 lung = test system: NCI-H23 lung
NCI-H226 lung = test system: NCI-H226 lung
NCI-H322M lung = test system: NCI-H322M lung
HOP-62 NSCLC = test system: HOP-62 NSCLC
NCI-H460 lung = test system: NCI-H460 lung
HOP-92 NSCLC = test system: HOP-92 NSCLC
NCI-H522 lung = test system: NCI-H522 lung
A549/ATCC NSCLC = test system: A549/ATCC NSCLC
786-0 renal = test system: 786-0 renal
DU-145 prostate = test system: DU-145 prostate
K-562 leukemia = test system: K-562 leukemia
MALME-3M melanoma = test system: MALME-3M melanoma
MDA-MB-231 breast = test system: MDA-MB-231 breast
RXF 393 renal = test system: RXF 393 renal
SF-268 CNS = test system: SF-268 CNS
SF-295 CNS = test system: SF-295 CNS
SF-539 CNS = test system: SF-539 CNS
UACC-257 melanoma = test system: UACC-257 melanoma
M14 melanoma = test system: M14 melanoma
COLO 205 colon = test system: COLO 205 colon

Measured: growth

Cc1nc2ncnc(Cl)c2[nH]1
inactive: NCI-H23 lung 95.3% | NCI-H226 lung 101% | NCI-H322M lung 98.2% | HOP-62 NSCLC 112% | NCI-H460 lung 104% | HOP-92 NSCLC 77.7% | NCI-H522 lung 91.3% | A549/ATCC NSCLC 93.1% | 786-0 renal 105% | DU-145 prostate 106% | K-562 leukemia 97.3% | MALME-3M melanoma 106% | MDA-MB-231 breast 103% | RXF 393 renal 112% | SF-268 CNS 103% | SF-295 CNS 107% | SF-539 CNS 103% | UACC-257 melanoma 91.1% | M14 melanoma 88.8%

O=C(CCc1nnc(Cn2cnc3nc[nH]c3c2=O)o1)c1nc2ncccc2[nH]1
inactive: NCI-H23 lung 97.4% | NCI-H226 lung 101% | NCI-H322M lung 92.3% | HOP-62 NSCLC 97.3% | HOP-92 NSCLC 104% | NCI-H522 lung 94.3% | A549/ATCC NSCLC 98.1% | 786-0 renal 93.7% | COLO 205 colon 104% | DU-145 prostate 108% | K-562 leukemia 99.7% | MALME-3M melanoma 97.5% | MDA-MB-231 breast 94.7% | RXF 393 renal 102% | SF-268 CNS 96.1% | SF-295 CNS 101% | SF-539 CNS 95% | UACC-257 melanoma 105% | M14 melanoma 96.5%

Cc1oc(-c2ccc(Cl)cc2)nc1/C=C/C(=O)c1ccccc1
inactive: NCI-H23 lung 98.8% | NCI-H226 lung 88.4% | NCI-H322M lung 101% | HOP-62 NSCLC 110% | HOP-92 NSCLC 88.4% | NCI-H522 lung 93.1% | A549/ATCC NSCLC 99.1% | 786-0 renal 96.4% | COLO 205 colon 114% | DU-145 prostate 109% | K-562 leukemia 99.1% | MALME-3M melanoma 97.6% | MDA-MB-231 breast 101% | RXF 393 renal 106% | SF-268 CNS 97.1% | SF-295 CNS 99.9% | SF-539 CNS 99.5% | UACC-257 melanoma 106% | M14 melanoma 104%

CCc1nc2c(=O)[nH]cnc2o1
inactive: NCI-H23 lung 107% | NCI-H226 lung 96.4% | NCI-H322M lung 97.8% | HOP-62 NSCLC 100% | HOP-92 NSCLC 72.2% | NCI-H522 lung 108% | A549/ATCC NSCLC 99.7% | 786-0 renal 110% | COLO 205 colon 110% | DU-145 prostate 112% | K-562 leukemia 104% | MALME-3M melanoma 83.1% | MDA-MB-231 breast 117% | RXF 393 renal 102% | SF-268 CNS 103% | SF-295 CNS 110% | SF-539 CNS 94.8% | UACC-257 melanoma 107% | M14 melanoma 103%

N=C(N)c1ccc(-c2ccc(-c3ccc(F)cc3)o2)o1
active: A549/ATCC NSCLC 1.43% | COLO 205 colon -76.5% | K-562 leukemia -28.5% | MDA-MB-231 breast 8.5% | M14 melanoma -54.1%
inactive: NCI-H23 lung 44.8% | NCI-H226 lung 69.7% | NCI-H322M lung 42.4% | HOP-62 NSCLC 38.1% | HOP-92 NSCLC 16.2% | NCI-H522 lung 37.4% | 786-0 renal 15.4% | DU-145 prostate 28.7% | MALME-3M melanoma 41.6% | RXF 393 renal 39.6% | SF-268 CNS 30% | SF-295 CNS 31.4% | SF-539 CNS 21.9% | UACC-257 melanoma 57.7%

Cc1ccccc1Cn1cnc2ccc(-c3cc(NC(=O)c4ccc(NC5CCN(C)CC5)cc4)n[nH]3)cc21
inactive: NCI-H23 lung 75% | NCI-H226 lung 68% | NCI-H322M lung 83.5% | HOP-62 NSCLC 72.3% | HOP-92 NSCLC 92.4% | NCI-H522 lung 57.2% | A549/ATCC NSCLC 84.5% | 786-0 renal 85% | COLO 205 colon 70.8% | DU-145 prostate 90.8% | K-562 leukemia 15.8% | MALME-3M melanoma 31.6% | MDA-MB-231 breast 61.3% | SF-268 CNS 69.2% | SF-295 CNS 89.9% | SF-539 CNS 27.4% | UACC-257 melanoma 81% | M14 melanoma 82.9%
active: RXF 393 renal 4.62%

C=C(C)[C@@H]1CC[C@]2(C(=O)OC)CC[C@]3(C)[C@H](CC[C@@H]4[C@@]5(C)C/C(=C/NC(N)=S)C(=O)C(C)(C)[C@@H]5CC[C@]43C)[C@@H]12
inactive: NCI-H23 lung 80.4% | NCI-H226 lung 86.3% | NCI-H322M lung 101% | HOP-62 NSCLC 97.5% | HOP-92 NSCLC 90.4% | NCI-H522 lung 88.2% | A549/ATCC NSCLC 76.5% | 786-0 renal 108% | COLO 205 colon 110% | DU-145 prostate 86.3% | K-562 leukemia 73.6% | MALME-3M melanoma 119% | MDA-MB-231 breast 98.5% | RXF 393 renal 99.8% | SF-268 CNS 95.8% | SF-295 CNS 99.4% | SF-539 CNS 85.6% | UACC-257 melanoma 100% | M14 melanoma 87.9%

Nc1c(C(=O)Nc2ccccc2Cl)sc2nc3c(cc12)C(O)CCC3 (configuration not stated)
inactive: NCI-H23 lung 44.2% | NCI-H226 lung 52.8% | NCI-H322M lung 60.2% | HOP-62 NSCLC 41.8% | HOP-92 NSCLC 46.4% | A549/ATCC NSCLC 25.4% | 786-0 renal 48.1% | DU-145 prostate 14.4% | K-562 leukemia 10.9% | MALME-3M melanoma 76.2% | MDA-MB-231 breast 58.2% | RXF 393 renal 19.6% | SF-268 CNS 65.6% | SF-295 CNS 22.8% | UACC-257 melanoma 56.8% | M14 melanoma 19.9%
active: NCI-H522 lung -33.7% | COLO 205 colon 4.09% | SF-539 CNS 3.94%
